This excerpt belongs to a sample that is enriched for hits.
KDM5B inhibitor = inhibitors of human KDM5B histone demethylase; Q9UGL1; KDM5B demethylase, FDH-coupled NADH fluorescence (FDH is formaldehyde dehydrogenase); 220,000 compounds, 2.6% hits; Potency, µM (highest dose often 57.7 µM), usual class: inhibitors; active = well fitted inhibition curve with a large enough effect; also: 0% is about no effect; nearly all actives have a fitted effect of over 70% in size
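Measured: NADH fluorescence change, 30 min, RT. System: KDM5BΔAP 200 nM final, H3K4me3 peptide, α-KG, Fe(II), ascorbate, NAD⁺ plus FDH, pH 7.5 HEPES. Compounds: titrated, 10 min pre-incubation with enzyme.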
Numbers without * were called inactive; i = inactive. Potency is read from the fitted curve at half-maximal effect.

SMILES | KDM5B inhibitor
O=C(Nc1ccc(Cl)cc1)c1cc2n(n1)CC(c1ccc3c(c1)OCO3)OC2 (configuration not stated) | 28µM*
CCSc1nnc(-c2nn(C)c3c2CN(S(=O)(=O)c2ccc(OC)cc2)CC3)n1C | i
Cc1cccc(-c2[nH]ncc2CNC(=O)c2cccc(N(C)C)c2)c1 | 28µM*
COc1ccc(OC)c(C2=NOC(C(=O)O)C2)c1 (configuration not stated) | 28µM*
COc1ccc(-c2noc([C@@H]3CCCN3C(=O)c3cc(F)ccc3F)n2)cc1OC | i
N#Cc1ccc(CS(=O)(=O)Cc2cccc(F)c2)cc1 | i
CC(NCC(=O)NC1CCCCC1)c1cccc(C(F)(F)F)c1 (configuration not stated) | i
COc1ccc(N2C(=O)C3(CCCCC3)C2C(=O)NCCN2CCc3ccccc3C2)cc1 (configuration not stated) | 25µM*
N#Cc1c(NC(=O)CCn2nnc(-c3cccc(Cl)c3)n2)sc2c1CCCC2 | i
CCCCNc1nc2c(c(=O)[nH]c(=O)n2C)n1Cc1cccc(C)c1 | i
CC(=O)Oc1c(-c2ccc(NC(=O)C3CC3)cc2)c(-c2ccc3c(c2)OCO3)nn1-c1cccc(C)c1 | 35µM*
CCOC(=O)C1CCN(C(=O)CSc2nnc(-c3ccc(C)cc3)n2N)CC1 | i
CN(CC(=O)N1CCc2nc3cc(-c4ccccc4)[nH]n3c(=O)c2C1)S(=O)(=O)c1cnc[nH]1 | 28µM*
CCn1c(=O)c(-c2noc(C(=O)N3CCCCC3)n2)nn(-c2ccc(C)cc2)c1=O | i
Cc1ccn(CCC(=O)N[C@@H]2COCC[C@@H]2Oc2cccc(F)c2)n1 | i
CCCC(=O)Nc1nn2c(CC(C)C)nnc2s1 | i
CC(C)(C)CC(=O)NCCc1cccs1 | i
CC(C)(C)NC(=O)CSc1nnc(-c2ccncc2)n1CC(F)(F)F | i
O=C1NC2(CCN(CC3CCCC3)CC2)COc2ccccc21 | i
COc1cc(NC(=O)c2cc(=O)c3ccccc3o2)cc(OC)c1OC | i
CN(C)C(=O)c1cc(C(C)(C)C)nc2c1cnn2C | i
Cc1ccc(-n2cccc2CC(=O)NCC(C)C)cc1 | i
O=C(Cc1n[nH]c(=O)c2ccccc12)NCc1ccc(OC(F)F)cc1 | i
CSc1nc2ccc(S(=O)(=O)NCc3ccccc3)cc2s1 | i
Cc1ccc(C2CC(=O)C3=C(C2)OC(N)=C(C#N)C3c2ccc(Cl)c(Cl)c2)cc1 (configuration not stated) | i
SMILES | KDM5B inhibitor
CC(c1ccc(Cl)cc1Cl)N(C)Cc1nc2ccccc2o1 (configuration not stated) | i
O=[N+]([O-])c1cccc2ncc(Cl)cc12 | i
Cc1cc(Cl)ccc1NC(=O)C1CCCc2ccccc21 (configuration not stated) | i
CO[C@H]1C(=O)N(C2CCN(C(=O)c3n[nH]c4ccccc34)CC2)[C@H]1c1ccncc1 | i
Cc1ccc(NC(=O)N2C[C@@H](Oc3cccnc3)C[C@H]2C(=O)N2CCCC2)cc1C | i
COc1cc(CNC(=O)c2cnc3c(c2)N(C(=O)CCc2ccccc2)CCC3)cc(OC)c1 | i
N=C(N)c1ccc(COCc2ccccc2)cc1 | i
Cc1noc(C)c1C(=O)N(C)Cc1ccc2c(c1)OCO2 | i
CC(C)NC(=O)c1cn(C)nc1-c1ccc2c(c1)OCCCO2 | i
O=C(NC1CCCCCC1)c1cc2n(n1)CC(c1ccc3c(c1)OCO3)OC2 (configuration not stated) | i
CN(C)c1cccc(C(=O)NC2CCN(c3cc(-c4ccc(F)cc4)[nH]n3)CC2)c1 | i
Cc1nn(CCC(=O)Nc2ccccc2Cl)c(=O)c(C#N)c1C | i
CC(C)N1C(=O)CO[C@H]2CCN(Cc3ccccn3)CC[C@@H]21 | 35µM*
COc1cc(C(=O)NCc2nc3ccccc3n2C)cc(OC)c1OC | i
COc1ccc(Cc2nc3nccc(-c4cccc(OC)c4)n3n2)cc1 | 20µM*
O=C(Nc1ccccc1Br)C12CC3CC(CC(Cl)(C3)C1)C2 | i
CCOc1ccccc1NC(=O)c1cc2n(n1)CC(c1ccc(Cl)cc1)OC2 (configuration not stated) | 22µM*
Cc1cccc(CNC(=O)Cn2c(C)ccc(NS(C)(=O)=O)c2=O)c1 | i
CCOc1ccc(C(=O)CC2(O)C(=O)Nc3ccc(CC)cc32)cc1 (configuration not stated) | i
CC1=CC(C)C(COC(=O)C[N+]2(C)CCOCC2)C(C)C1 (configuration not stated) | i
O=C1CCCCC(C(=O)NCCCn2cccn2)N1 (configuration not stated) | i
Cc1cccc(CN2CCN(Cc3nc(-c4cccs4)oc3C)CC2CCO)n1 (configuration not stated) | 25µM*
COCCNC(=O)[C@@H](C)C1CC[C@@]2(C)CC[C@H](NC(=O)COc3ccccc3)[C@@H](C)[C@@H]2[C@H]1O (some centres not stated) | i
O=C(COc1ccccc1)Nc1nc(-c2ccc(S(=O)(=O)N3CCCC3)cc2)cs1 | i
CCOc1ccc(C(=O)N2CCCN(c3cc(-c4ccc(F)cc4)[nH]n3)CC2)cc1 | i
SMILES | KDM5B inhibitor
Cc1ccc(C)c(CC(=O)NCc2cc3n(n2)CCN(C(=O)N(C)C)C3)c1 | i
CCNC(=O)N1CC(Oc2cccc(-c3nc(-c4ccccc4)no3)c2)C1 | i
CCCCNc1nc(-c2ccc(Cl)cc2Cl)cs1 | i
CC(=O)N(c1nc(CSc2nnc(C3CC3)n2C2CC2)cs1)c1ccc(C)cc1C | i
O=c1ccc(N2CCC(NS(=O)(=O)c3ccc(Cl)s3)CC2)nn1CC1CC1 | 14µM*
CC(C)(c1ccc(OC(=O)c2ccccc2F)cc1)c1ccc(OC(=O)c2ccccc2F)cc1 | i
COCCOc1ccc(C(=O)/C=C/c2cc(OC)c(O)c(OC)c2)cc1 | i
N#Cc1cccc(-c2cn3c(n2)N(C(=O)COc2ccccc2)CCC3)c1 | 28µM*
O=C(Cc1cccc(C(F)(F)F)c1)NCCc1cccnc1 | i
CSc1ccc(CNC(=O)c2cc3c(s2)CCN(C(=O)c2ccccc2)C3)cc1 | i
Cc1ccc(C(=O)NCC(=O)N2CCCCCC2)cc1 | i
CC(=O)N[C@@H](C(=O)O)C(C)C | i
O=C(c1ccncc1)N1CC2CCC(C1)N2Cc1ccc(-c2cncnc2)cc1 | i
Cc1ccc(C)c(C(C)NC(=O)CC(C)(C(=O)O)c2ccccc2)c1 (configuration not stated) | i
CN1C(=O)C(CC(=O)N2CC(n3cccn3)C2)(Cc2ccccc2)c2ccccc21 (configuration not stated) | i
C=CCNC(=O)NC(=O)CN(C)Cc1ccccc1Br | i
Cc1ccnc(NC(=O)C2CC(=O)N(c3n[nH]c4cccc(F)c34)C2)c1 (configuration not stated) | i
CC(=O)c1c(C(C)=O)c(C)n(-c2ccc(I)cc2)c1C | i
CCOC(=O)CN1CCN(C(=O)CCc2cc3ccc(C)cc3[nH]c2=O)CC1 | 25µM*
COc1ccc(-c2cc(-c3ccc4c(c3)CNC4=O)cn3cncc23)cc1 | 22µM*

Source: PubChem BioAssay (National Center for Advancing Translational Sciences (NCATS))
